Compound activity from PubChem.
Neddyl block – blocks human cullin neddylation; inhibition, % at 25 µM; AID 651699; hit rate 0.58% among 360,000; TR-FRET cullin neddylation, biochemical; in the data active = inhibition above about 36%
A1 inh – inhibitors of the anti-apoptotic protein A1, read as caspase activation | MEF A1-2A-BIM cells, Caspase-Glo 3/7 luminescence, 3 h; percent of clofoctol response, vehicle zero | AID 2462 | hit rate 0.066% among 330,000 | caspase activation, % (no concentration beside the values);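 active = over half of replicate activation scores above 10%, or exactly half above 10 with the replicate mean above 10; inconclusive = replicate mean below 10 yet half the replicates above 10; inactive = over half of replicates below 10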
GSIS activator – primary screen for activators of insulin secretion dependent on glucose, INS-1E cells, GLuc reporter luminescence. activation, % at 16.6 µM. AID 743287. INS-1E GLuc reporter insulin secretion, 2-3 h. hit rate 0.61% among 370,000;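 active = lowest replicate activation of at least 40%, so every replicate reaches that level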;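 note: 0% = median of neutral control wells and 100% = median of IBMX positive control wells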
dFosB act-1 – activators of mouse delta FosB homodimer; P13346; purified delta FosB, TAMRA-CDK5 oligo fluorescence polarization; percent of positive-control signal above neutral wells; activation, % at 25 µM; hit rate 0.99% among 340,000; AID 493131;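 active = mean activation above about 17%, with every replicate also reaching it, limit read from the data, passing the limit was not always enough; inconclusive = only one of the two conditions met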
Target sequence (P13346 whole entry, looked up): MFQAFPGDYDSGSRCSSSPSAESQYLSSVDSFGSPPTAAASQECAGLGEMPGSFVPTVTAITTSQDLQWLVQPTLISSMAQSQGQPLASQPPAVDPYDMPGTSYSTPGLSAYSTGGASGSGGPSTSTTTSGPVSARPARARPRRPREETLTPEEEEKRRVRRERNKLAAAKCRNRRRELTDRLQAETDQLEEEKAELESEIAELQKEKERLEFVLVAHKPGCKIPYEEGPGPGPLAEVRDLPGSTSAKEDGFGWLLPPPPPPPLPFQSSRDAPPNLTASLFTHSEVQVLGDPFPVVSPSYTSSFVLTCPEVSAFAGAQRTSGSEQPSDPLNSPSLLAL
Vif imaging – HIV Vif inhibition; HEK293T cells, Vif self-association by quenched fluorescence, imaging, 24 h; inhibition, % at 7.49 µM; hit rate 0.35% among 340,000; in the data active = inhibition above about 50%, passing the limit was not always enough; inconclusive = no clear call, values can overlap the other calls; inactive = below about 31%
dFosB act-2 – enhances mouse delta FosB homodimer binding to DNA; shares compounds with dFosB act-1; purified delta FosB, TAMRA-CDK5 oligo fluorescence polarization; normalised: neutral wells 0, positive control 100; activation, % at 24.9 µM; 2,400 tested, under 10 active;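 active = highest replicate activation at or above 34% and every replicate reaching that threshold; inconclusive = meets only one of the two criteria; inactive = meets neither criterion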;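 note: higher polarization means more probe DNA bound by delta FosB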
* hit, by the source's call; ? = inconclusive; nt = not tested or not shown. Compounds with a hit are over-represented: about 1.9% of the library has one in this group of screens.

SMILES	Neddyl block	A1 inh	GSIS activator	dFosB act-1	Vif imaging	dFosB act-2
COC(=O)c1ccc(NC(=O)c2cccc(NC(=O)c3ccco3)c2)cc1	7	-2	3	17*	-12	4
Cc1nn(Cc2c(Cl)cccc2Cl)c(Cl)c1/C=N/NC(=O)c1cccnc1	17	-1	nt	56*	9	4
CC(=O)N1CC(=O)N2[C@@H](CO)[C@H](c3ccc(-c4ccc(C)cc4)cc3)[C@@H]2C1	nt	nt	1	nt	nt	nt
COc1ccc(CCNC(=O)C(=O)NCc2ccc(Cl)cc2)cc1OC	2	-1	0	43*	-4	-5
O=C(CSc1nnc(NC(=O)C2CC2)s1)Nc1ccccc1	-1	-1	-2	25*	6	2
COc1ccc(S(=O)(=O)Nc2ccc3c(c2)C(=O)N([C@H](C)CO)C[C@@H](C)[C@@H](CN(C)C(=O)NC(C)C)OCCCC[C@H](C)O3)cc1	nt	nt	10	nt	nt	nt
O=C(Cn1cnc2c(nnn2Cc2ccc(F)cc2)c1=O)Nc1cccc(F)c1	-6	1	-6	11	nt	nt
COc1ccc(C(=O)Nc2nnc(SCC(=O)NC3CC3)s2)cc1	4	-1	3	22*	nt	3
CCC(=O)Nc1ccc2c(c1)OC[C@@H](C)N(Cc1ccccn1)C[C@@H](C)[C@@H](OC)CN(C)C2=O	nt	nt	-8	nt	nt	nt
O=C(CSc1nnnn1-c1ccccc1)Nc1ncc(Cc2ccccc2Cl)s1	-5	0	10	39*	0	0
O=C(Nc1ccc(Cl)cc1)N[C@H]1CC[C@@H](CCn2cc(-c3ccccc3F)nn2)O[C@H]1CO	nt	nt	-27	nt	nt	nt
Fc1ccc(-c2cc3nc4c(c(N5CCOCC5)n3n2)CCCC4)cc1	nt	-1	1	-14	1	nt
Cc1ccc(CCNC(=O)C2CCN(S(=O)(=O)c3cccc4nsnc34)CC2)cc1	-36	0	nt	33*	8	2
CN1/C(=C\C(=O)c2ccco2)C(C)(C)c2ccccc21	6	-2	-67	24*	-14	0
Cc1nc2c(sc(=S)n2Cc2ccco2)c(=O)n1CC(=O)Nc1cc(F)ccc1F	-4	1	8	103*	-9	2
NC(=O)c1ncn([C@@H]2O[C@H](C(=O)N[C@H](Cc3ccccc3)C(=O)N3CCN(CC(=O)Nc4ccccn4)CC3)[C@@H](O)[C@H]2O)n1	nt	nt	16	nt	nt	nt
C[C@H](CO)N1C[C@H](C)[C@@H](CN(C)C)Oc2ccc(NC(=O)Cn3cnnn3)cc2C1=O	nt	nt	10	nt	nt	nt
O=C(COC(=O)c1cc(Br)ccc1O)NNC(=O)c1ccc(Cl)cc1	-3	0	-27	26*	11	3
Cc1ccccc1-c1ccc([C@H]2[C@H]3CN(C(=O)Nc4ccc(F)cc4)CC(=O)N3[C@H]2CO)cc1	nt	nt	-10	nt	nt	nt
Cc1ccc(NC(=O)Cn2c3ccc(F)cc3c3nc4n(c(=O)c32)CCS4)cc1F	14	1	-1	13	-1	nt
O=C(Cc1ccncc1)NCC[C@@H]1CC[C@@H](NC(=O)Nc2ccc(Cl)cc2)[C@@H](CO)O1	nt	nt	4	nt	nt	nt
COC(=O)c1sc2ncccc2c1OCc1c(Cl)cccc1Cl	10	1	nt	35*	-4	5
COc1ccc(CNC(=O)CSc2nnc3c(n2)[nH]c2ccc(OC)cc23)cc1	-2	0	8	40*	8	-2
CN(NC(=O)c1ccc(Cl)cc1)c1nc(-c2ccccc2)nnc1C(F)(F)F	3	-1	nt	32*	-17	6
CCc1nc(N2CCN(C(C)=O)CC2)c(C#N)c2c1COC(C)(C)C2	nt	0	2	-7	-1	nt
SMILES	Neddyl block	A1 inh	GSIS activator	dFosB act-1	Vif imaging	dFosB act-2
CCOCCCNC(=O)c1cc2c(s1)-c1ccccc1SC2	-20	0	5	-34	-4	nt
Cc1nn(C(C)C(=O)c2cccc(Cl)c2)c(C)c1[N+](=O)[O-] (stereo not drawn)	13	0	-11	2	3	nt
C[C@@H]1CN([C@@H](C)CO)S(=O)(=O)c2ccc(-c3cccc(C#N)c3)cc2O[C@H]1CN(C)Cc1cccc(F)c1	nt	nt	-11	nt	nt	nt
Cc1nn(Cc2ccccc2)c(Cl)c1/C=C/C(=O)OC(C(=O)NC(N)=O)C(C)C (stereo not drawn)	2	1	47	50*	?	-1
COc1ccc(CN(C)C[C@@H]2Oc3ccc(NC(=O)Cn4cnnn4)cc3C(=O)N([C@H](C)CO)C[C@H]2C)cc1	nt	nt	-4	nt	nt	nt
CCN(CC)CCN(C(=O)c1ccc2c(c1)OCCO2)c1nc2cc(C)cc(C)c2s1	19	0	-18	30*	nt	4
Cc1cc(C)cc(NC(=O)Cn2nnc(C(=O)NCc3cccs3)c2N)c1	2	0	9	58*	1	3
COc1ccc(NC(=O)c2ccc(NC(=O)CCS(=O)(=O)c3cccs3)cc2)cc1	12	-1	0	30*	0	-4
NC(=O)c1ccc(NC(=O)COC(=O)c2cc3ccccc3cc2O)cc1	4	-1	27	36*	-7	1
CN(Cc1ccc(F)cc1)S(=O)(=O)c1nnc(NC(=O)c2ccccc2)s1	-22	0	28	9	1	nt
C[C@@H]1CN([C@H](C)CO)S(=O)(=O)c2ccc(C3=CCCCC3)cc2O[C@H]1CN(C)C	nt	nt	-3	nt	nt	nt
O=C(COC(=O)CSc1nnc(-c2ccc(Cl)cc2)o1)NCc1ccc2c(c1)OCO2	-10	-1	nt	24*	6	3
O=C([C@H]1[C@H](CO)[C@H]2Cn3c(cccc3=O)[C@@H]1N2CC1CCCCC1)N1CCOCC1	nt	nt	6	nt	nt	nt
NC(=O)CC(NC(=O)Cc1ccc(Br)cc1)c1ccc(NCc2ccc(F)c(F)c2)c([N+](=O)[O-])c1 (stereo not drawn)	-20	0	-13	52*	nt	-4
